Several values for one entry are separate records, joined by “and”; a condition that tells them apart may be missing. Equal entries are not always repeated. Records with an inconclusive call do not appear. Entries that show only a call come without a potency. Activity calls are given as the source filed them. Unless noted, calls come from the whole dose curve; as a rule, active = well fitted curve in the direction sought with a large enough effect; inconclusive = small, poorly fitted or top-dose-only effect, or another doubt; inactive = no such curve, though single readings can be large; an effect the other way counts as inactive or inconclusive.
What was measured:
[1] = Cell Viability - H-4-II-E (AID 543);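 note: cells exposed to compound for 40 hours; nearly all actives have a fitted effect of over 35% in size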; note: potency is the fitted concentration of half-maximal effect
Method in brief: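 CellTiter-Glo luminescence (intracellular ATP) measured after 40 h compound exposure at 37 °C in H-4-II-E rat hepatoma cells seeded at 1500/well. Values are AC50s fitted with the standard Hill equation.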

[2] = Cell Viability - LYMP2-001 (AID 921); note: nearly all actives have a fitted effect of over 70% in size; note: potency is the fitted concentration of half-maximal effect
Method in brief: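 A lymphoblastoid cell line of human origin was treated with library compounds across a concentration series for 24 hours, and viable cell number was estimated from ATP-driven luciferase light output. Hill modeling gave AC50.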

[3] = MultiTox-Fluor Cytotoxicity Assay - LYMP1-001 - Live Cells (AID 947); note: potency is the fitted concentration of half-maximal effect
[4] = Cell Viability - LYMP1-003 - Assay at 40 hr (AID 964); note: nearly all actives have a fitted effect of over 60% in size; note: potency is the fitted concentration of half-maximal effect
Method in brief: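 Viability is taken as cellular ATP, read by CellTiter-Glo luminescence after 40 h of compound exposure at 37 C. Cells: human lymphoblastoid line LYMP1-003 at 2500/well; AC50 values derived by Hill-equation fitting of concentration-response data.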

[5] = Cell Viability - LYMP2-004 (AID 966); note: nearly all actives have a fitted effect of over 65% in size; note: potency is the fitted concentration of half-maximal effect
Method in brief: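 AC50 values come from Hill modelling of concentration-dependent loss of intracellular ATP, measured by CellTiter-Glo luminescence. Human LYMP2-004 lymphoblastoid cells (2500/well) were exposed to compound for 24 h at 37 C.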

[6] = Cell Viability - LYMP2-005 (AID 967); note: potency is the fitted concentration of half-maximal effect
Method in brief: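 Luciferase-based ATP quantitation served as the viability measure in human lymphoblastoid LYMP2-005 cells exposed to test compounds for 24 h at 37 C in complete culture medium. Potency (AC50) was obtained by fitting concentration-response curves with the Hill equation.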

[7] = Cell Viability - LYMP2-009 (AID 968); note: nearly all actives have a fitted effect of over 55% in size; note: potency is the fitted concentration of half-maximal effect
[8] = Cell Viability - LYMP2-017 (AID 972); note: nearly all actives have a fitted effect of over 55% in size; note: potency is the fitted concentration of half-maximal effect
Method in brief: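 CellTiter-Glo luminescence (cellular ATP, 30 min RT) measured cytotoxicity after 24 hr compound treatment at 37 C. Cells were a human lymphoblastoid line, LYMP2-017, plated at 2500/well and incubated 5 hr first; concentration-response fitted with Hill equation for AC50.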

[9] = Cell Viability - LYMP2-019 (AID 973); note: nearly all actives have a fitted effect of over 55% in size; note: potency is the fitted concentration of half-maximal effect
Method in brief: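 AC50 values come from Hill-equation fits of luminescent intracellular ATP (CellTiter-Glo, 30 min, room temperature) following 24 h compound exposure at 37 C. Cells: LYMP2-019 lymphoblastoid line, 2500 per well, in complete culture medium.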

[10] = Cell Viability - LYMP2-002 (AID 977); note: potency is the fitted concentration of half-maximal effect
Method in brief: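 In this qHTS viability screen, 2500 human lymphoblastoid cells per well receive compound for 24 hr at 37 C, and luciferase-based ATP luminescence gives the viability signal. Tetraoctylammonium bromide serves as positive control.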

[11] = Cell Viability - LYMP2-006 (AID 978); note: nearly all actives have a fitted effect of over 60% in size; note: potency is the fitted concentration of half-maximal effect
Method in brief: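 In this cytotoxicity screen, the human lymphoblastoid line grew in complete medium with test compounds for 24 hr at 37 C. Cellular ATP served as the viability signal.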

[12] = Cell Viability - LYMP2-020 (AID 986); note: nearly all actives have a fitted effect of over 55% in size; note: potency is the fitted concentration of half-maximal effect
Method in brief: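 Cytotoxicity in qHTS format: luminescent ATP readout from CellTiter-Glo after 24 h compound exposure at 37 C in complete medium. LYMP2-020 lymphoblastoid cells were seeded at 2500/well; concentration-response data fitted to the Hill equation for AC50.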

[13] = Cell Viability - LYMP2-022 (AID 987); note: nearly all actives have a fitted effect of over 55% in size; note: potency is the fitted concentration of half-maximal effect
Method in brief: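 Cytotoxicity read as decreased cellular ATP (CellTiter-Glo luminescence, 30 min room temperature) after 24 hours compound exposure of 2500 lymphoblastoid LYMP2-022 cells/well at 37 C. Concentration-response data fitted with standard Hill equation for AC50.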

[14] = Cell Viability - LYMP2-024 (AID 988); note: nearly all actives have a fitted effect of over 60% in size; note: potency is the fitted concentration of half-maximal effect
Method in brief: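 Cytotoxicity was taken as a decrease in ATP (CellTiter-Glo luminescence) after 24 hr compound exposure at 37 C of LYMP2-024 lymphoblastoid cells, 2500 cells/well. Concentration-response data were fitted to the Hill equation to give AC50.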

[15] = qHTS assay for small molecule antagonists of retinoid X receptor alpha signaling (AID 588546; active = well fitted inhibition curve with a large enough effect in the signal ratio, with a control signal flat, not every such curve was filed as active; the % refers to the signal ratio;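 note: cells stimulated with 9-cis-retinoic acid as agonist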); conditions: HEK293T RXRa-UAS-bla, beta-lactamase ratio, antagonist mode; measured here: W530 green channel, cytotoxicity proxy
Method in brief: (§1)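 Beta-lactamase reporter inhibition, read as CCF4 fluorescence ratio (ex 405, em 460/530 nm) after 2 h at RT. HEK293T UAS-bla cells, 2500/well, were stimulated with 9-cis-RA at 500 or 100 nM final alongside test compound for 18 h at 37 C.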

[16] = molecular target: Retinoic acid receptor RXR-alpha (Homo sapiens) (UniProt P19793); assay: as above; conditions: HEK293T RXRa-UAS-bla, beta-lactamase ratio, antagonist mode
Method in brief: as §1

[17] = molecular target: Thyroid hormone receptor beta (Homo sapiens) (UniProt P10828); assay: qHTS assay for small molecule antagonists of thyroid hormone receptor beta signaling (AID 588547; active = well fitted inhibition curve with a large enough effect in the signal ratio, with a control signal flat, not every such curve was filed as active; the % refers to the signal ratio;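 note: cells stimulated with 0.4 nM T3 agonist during compound exposure; series mostly up to about 77 µM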); conditions: TR-UAS-bla HEK293, beta-lactamase ratio, antagonist mode, 18 h
Method in brief: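 TR-UAS-bla GripTite HEK293 cells in 2% charcoal/dextran FBS medium were preincubated 4 h at 37 C, given compound (0.59 nM to 92 uM) plus 0.4 nM T3 (final) for 18 h, then CCF4 for 2 h at RT; Hill fit gave IC50.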

[18] = qHTS assay for small molecule disruptors of the mitochondrial membrane potential - 5 hr assay (AID 651755; calls by dose curve; note: nearly all actives have a fitted effect of over 40% in size; note: potency is the fitted concentration of half-maximal effect)
Method in brief: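 Seed HepG2 overnight, add compound, incubate 5 hr at 37C and 5% CO2, stain 30 min with Mito-MPS, then measure monomer (490/535 nm) and aggregate (540/590 nm) fluorescence.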

[19] = qHTS assay for environmental chemicals that activate the Aryl hydrocarbon Receptor (AhR) signaling pathway (AID 651777); conditions: 1A2-DRE human hepatoma cells, luciferase, 24 h; activation: stronger effect = higher value; note: nearly all actives have a fitted effect of over 15% in size
Method in brief: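 Concentration–response screening used 1,200 1A2-DRE cells per well, 24 hr compound exposure (37 C, 5% CO2), and One-Glo luminescence as the AhR-driven CYP1A2 reporter signal.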

[20] = molecular target: Nuclear receptor subfamily 1 group I member 2 (Rattus norvegicus) (UniProt Q9R1A7); assay: qHTS assay for small molecule activators of the rat pregnane X receptor (rPXR) signaling pathway (AID 651751; call rule not given here); conditions: rPXR reporter cells, luciferase (One-Glo), 24 h
Nuclear receptor subfamily 1 group I member 2 (Rattus norvegicus), sequence (Q9R1A7 whole entry, looked up): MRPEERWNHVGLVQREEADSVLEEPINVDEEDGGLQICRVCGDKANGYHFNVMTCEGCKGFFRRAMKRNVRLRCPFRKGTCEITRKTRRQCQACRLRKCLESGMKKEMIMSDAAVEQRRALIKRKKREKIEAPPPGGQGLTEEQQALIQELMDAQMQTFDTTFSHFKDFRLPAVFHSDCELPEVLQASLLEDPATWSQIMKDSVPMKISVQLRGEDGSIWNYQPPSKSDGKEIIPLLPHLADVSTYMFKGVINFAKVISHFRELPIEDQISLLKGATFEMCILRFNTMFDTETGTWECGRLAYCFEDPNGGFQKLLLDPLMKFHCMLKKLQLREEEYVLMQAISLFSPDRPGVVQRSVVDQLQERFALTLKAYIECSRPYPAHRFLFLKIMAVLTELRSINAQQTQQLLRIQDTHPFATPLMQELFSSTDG

Thyroid hormone receptor beta (Homo sapiens), sequence (P10828 whole entry, looked up): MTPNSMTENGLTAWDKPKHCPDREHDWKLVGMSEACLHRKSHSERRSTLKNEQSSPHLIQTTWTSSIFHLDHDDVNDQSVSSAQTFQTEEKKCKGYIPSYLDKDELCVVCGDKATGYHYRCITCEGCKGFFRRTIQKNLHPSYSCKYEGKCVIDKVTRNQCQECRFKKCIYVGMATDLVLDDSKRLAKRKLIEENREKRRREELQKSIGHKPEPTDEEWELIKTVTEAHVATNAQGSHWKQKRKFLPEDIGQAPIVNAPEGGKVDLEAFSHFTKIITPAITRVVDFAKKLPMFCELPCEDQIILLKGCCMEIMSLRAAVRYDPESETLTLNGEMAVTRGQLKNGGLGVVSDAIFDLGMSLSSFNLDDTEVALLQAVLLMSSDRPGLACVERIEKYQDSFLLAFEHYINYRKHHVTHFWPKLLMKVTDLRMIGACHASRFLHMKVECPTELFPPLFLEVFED
Retinoic acid receptor RXR-alpha (Homo sapiens), sequence (P19793 whole entry, looked up): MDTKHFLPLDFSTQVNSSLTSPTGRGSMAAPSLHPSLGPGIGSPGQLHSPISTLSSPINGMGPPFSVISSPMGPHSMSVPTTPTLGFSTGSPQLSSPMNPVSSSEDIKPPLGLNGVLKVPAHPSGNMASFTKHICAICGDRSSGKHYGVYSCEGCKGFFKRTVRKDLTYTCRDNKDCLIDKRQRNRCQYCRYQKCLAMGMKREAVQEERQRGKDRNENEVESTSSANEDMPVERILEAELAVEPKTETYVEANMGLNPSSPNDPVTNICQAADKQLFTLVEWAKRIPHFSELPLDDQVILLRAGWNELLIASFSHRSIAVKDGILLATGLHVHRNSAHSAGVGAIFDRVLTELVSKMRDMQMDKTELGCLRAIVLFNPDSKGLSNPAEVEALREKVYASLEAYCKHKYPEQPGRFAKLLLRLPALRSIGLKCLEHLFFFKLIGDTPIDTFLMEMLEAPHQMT

SMILES | Potency [1] | Potency [2] | Potency [3] | Potency [4] | Potency [5] | Potency [6] | Potency [7] | Potency [8] | Potency [9] | Potency [10] | Potency [11] | Potency [12] | Potency [13] | Potency [14] | max response [15] | max response [16] | activity change % (negative = inhibition) [17] | Potency [18] | activation [19] | max response [20]
C1CCCNCC1 | inactive | inactive | inactive | inactive | inactive | inactive | inactive | inactive | inactive | inactive | inactive | inactive | inactive | inactive | -4.82% | 5.08% (inactive) | -19.9% (inactive) | inactive | 0.178% (inactive) | 1.16% (inactive)
CC(=O)OC(C(=O)c1ccccc1)c1ccccc1 (stereo not given) | inactive | inactive | inactive | inactive | inactive | inactive | inactive | inactive | inactive | inactive | inactive | inactive | inactive | inactive | -6.89% | 22.3% (inactive) | 4.95% (inactive) | inactive | -0.426% (inactive) | 1.59% (inactive)
C=CC(C)(O)CCCC(C)CCCC(C)CCCC(C)C (stereo not given) | inactive | inactive | inactive | inactive | inactive | – | inactive | inactive | inactive | – | inactive | inactive | inactive | inactive | -10.2% | 7.39% (inactive) | 8.61% (inactive) | – | -0.417% (inactive) | 4.48% (inactive)
CCCCC(CC)COP(=O)(OCC(CC)CCCC)OCC(CC)CCCC (stereo not given) | inactive | inactive | inactive | inactive | inactive | inactive | inactive | inactive | inactive | inactive | inactive | inactive | inactive | inactive | -7.24% | -4.08% (inactive) | -23.6% (inactive) | inactive | -1.66% (inactive) | 1.51% (inactive)
Brc1cc(Br)c(Oc2cc(Br)c(Br)cc2Br)cc1Br | inactive | inactive | inactive | inactive | inactive | inactive | inactive | inactive | inactive | inactive | inactive | inactive | inactive | inactive | – | – | 17.2% (inactive) | inactive | -1.17% (inactive) | -2.15% (inactive)
Clc1nc2ccccc2nc1Cl | inactive | – | – | inactive | inactive | inactive | – | – | – | inactive | inactive | – | – | – | -14.8% | 31% (inactive) | -2.15% (inactive) | inactive | 0.0222% (inactive) | –
Brc1cc(Oc2cc(Br)c(Br)c(Br)c2Br)c(Br)c(Br)c1Br | inactive | inactive | inactive | inactive | inactive | inactive | inactive | inactive | inactive | inactive | inactive | inactive | inactive | inactive | 11.5% and 5.63% | 8.94% (inactive) and -3.66% (inactive) | 1.8% (inactive) and 9.48% (inactive) | inactive | -1.15% (inactive) and -2.65% (inactive) | 2.26% (inactive) and 7.81% (inactive)
C=CC(=O)OCCCCCCOC(=O)C=C | 39.8 µM (active) | 31.6 µM (active) | 39.8 µM (active) | 39.8 µM (active) | 39.8 µM (active) | 39.8 µM (active) | 39.8 µM (active) | 39.8 µM (active) | 50.1 µM (active) | 50.1 µM (active) | 50.1 µM (active) | 39.8 µM (active) | 39.8 µM (active) | 31.6 µM (active) | 3.39% and -7.34% | -43.4% (inactive) and 3.26% (inactive) | -7.08% (inactive) | inactive | -0.448% (inactive) and 0.963% (inactive) | -2.77% (inactive) and -1.84% (inactive)
Cc1cc(-c2ccc(N=Nc3cc(S(=O)(=O)O)c4ccccc4c3N)c(C)c2)ccc1N=Nc1cc(S(=O)(=O)O)c2ccccc2c1N | – | – | inactive | – | inactive | – | – | – | inactive | – | – | – | inactive | – | -6.21% | 0.921% (inactive) | -25.1% (inactive) | – | 0.307% (inactive) | -3.26% (inactive)
Nc1ccccc1O | inactive | – | inactive | – | – | – | inactive | inactive | inactive | inactive | inactive | inactive | – | inactive | 21.2% | -7.25% (inactive) | -12.3% (inactive) | 23.7 µM (active) | – | –
O=C(OCC1CO1)C1CCCCC1C(=O)OCC1CO1 (stereo not given) | 50.1 µM (active) | – | inactive | – | – | – | – | – | – | – | – | – | 39.8 µM (active) | – | – | – | -2.36% (inactive) | inactive | 0.749% (inactive) | 1.33% (inactive)
CC(C)(C)C(=O)C1C(=O)c2ccccc2C1=O | – | inactive | inactive | inactive | inactive | inactive | inactive | inactive | inactive | inactive | – | inactive | inactive | inactive | – | – | 12.3% (inactive) | inactive | 5.77% (inactive) | -2.46% (inactive)
O=C1c2ccccc2C(=O)C1(O)O | – | – | – | inactive | 50.1 µM (active) | – | inactive | inactive | – | inactive | inactive | inactive | – | – | -5.61% | 29.7% (inactive) | -4.45% (inactive) | inactive | -0.0089% (inactive) | 1% (inactive)
O=CC(=O)c1ccccc1 | inactive | – | inactive | inactive | – | inactive | – | – | inactive | – | – | inactive | – | – | -7.19% | 6.37% (inactive) | – | inactive | 0.568% (inactive) | 11.8% (inactive)

From PubChem BioAssay (NCATS)
